Assay results taken from the supplement of paper PMC11417369.
The full ranking holds about 25,000 sequences; the median of “ln(normalized median fluorescence intensity)” is about 9.3, and the highest 2% start at about 10. For the sample, the highest values were picked, then their nearest neighbours and some sequences at random.

test system: PF3D7_0420300 AP2 domain 1 (GST-tagged); experiment: gcPBM binding intensity (ln(normalized median fluorescence intensity)); higher = stronger DNA binding
Summary of the method: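 An Agilent 4 × 180k array of primer-extended double-stranded 36-bp intergenic genomic probes, with negative controls, was incubated for 1 h with GST-tagged P. falciparum DNA-binding domains expressed in E. coli. Alexa488 anti-GST antibody detected bound protein, scanned at 488 nm. Binding intensity is the highest Masliner-normalised natural-log median intensity across replicate spots of either probe orientation.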

Compared with “GAGAAATTTATACATACACACATATAAATATTATAG [CACACA_site7819]”, “AAAAAAAAAAAAAAAAGTACGTATCAAAGCATCAAA [XGTACX_site880]” is lower in “gcPBM binding intensity (ln)” value: 9.6 for the first, 9.42 for the second.

Compared with “CATATTTTTTCTTAAACACACACATATATATATATA [CACACA_site8920]”, TTTATTTTCCAAAGGGTGCACATAGTTGAAACGATA is lower in “gcPBM binding intensity (ln)” value: 9.61 for the first, 9.2 for the second.

First: TTTTTTTTTTTTTTTTTTTTCTTCATTTAATTTATA [GTGCAC_negctrl_site17]
Second: AAAAAAATACAAATATGTACACATATATATTTAAAA [XGTACX_site4729]
The “gcPBM binding intensity (ln)” value of the first is lower: 8.31 for the first, 9 for the second.

First: ACTTATTTATTTTTAGTGCATTTAGTTTTATTTTAT
Second: CCAAAATACATTAAACGTACATGTCCTAATAAGATA [XGTACX_site21]
The “gcPBM binding intensity (ln)” value of the first is higher: 9.63 for the first, 9.15 for the second.

First: AATAATGAATACACATGTACAAAAATTTTTCTTACT [XGTACX_site1962]
Second: CAAGCACACGGACACACACACACACGCGCACGCACA [CACACA_site6307]
The “gcPBM binding intensity (ln)” value of the first is lower: 9.41 for the first, 10.2 for the second.

First: CACACGCACGGACACACACACAAAAAAAAAAAGAAA [CACACA_site6378]
Second: ATCAAGCACGGACACACACACACACCCAGACCCCCA [CACACA_site4360]
The “gcPBM binding intensity (ln)” value of the first is lower: 9.7 for the first, 10.1 for the second.

Compared with “AAAATTGTTATTTTATGTACTTATATTTATTTATTT [XGTACX_site3478]”, “ATTTCTCTATCGTAATGTACAAAAAAAAGGAAAAAA [XGTACX_site1323]” is lower in “gcPBM binding intensity (ln)” value: 9.53 for the first, 9 for the second.

Going from “AAAATACACGCATACACACACACACCGACACATATA [CACACA_site4523]” to “AAAAAAAAAAAATATACACACACACCGACACATAAA [CACACA_site9270]”, the “gcPBM binding intensity (ln)” value falls from 10.2 to 10.1.

Going from “AAAAAAAAAAAACATACACACATACATACCTATATA [CACACA_site6575]” to “CACGCACGCACATACACACACATACACATATAAATA [CACACA_site6907]”, the “gcPBM binding intensity (ln)” value rises from 9.78 to 9.95.

Going from “TTTAAATACAGACATACACACATACACGCACATATA [CACACA_site6400]” to “TAAATTAAAAAAAATACACACACACCGACACATATA [CACACA_site9084]”, the “gcPBM binding intensity (ln)” value rises from 9.85 to 10.

Compared with “AAAAAAAATACATACACACACACACGCACATATATA [CACACA_site7645]”, “AAAACATACCTATATACACACATATAAATATAAATA [CACACA_site6956]” is lower in “gcPBM binding intensity (ln)” value: 10.4 for the first, 9.71 for the second.

Compared with “TACAGACTAAAATACACACACACACGCACATATATA [CACACA_site7875]”, “CTAAAATACAGACACACACACACATATATATATATA [CACACA_site4150]” is lower in “gcPBM binding intensity (ln)” value: 10.2 for the first, 9.93 for the second.

Going from “AAAAAAAAAAAAAATACACACATATATATATATATA [CACACA_site85]” to “TAAACATACCTATACACACACACACGCACACGCACA [CACACA_site6372]”, the “gcPBM binding intensity (ln)” value rises from 9.45 to 10.3.

Compared with “TAAATAAATTATTTTCGTACTTATTTATTTTAATTA [XGTACX_site283]”, “TTTAGTGTTATAAAAAGTACATAATAATTCCTTTTC [XGTACX_site3208]” is lower in “gcPBM binding intensity (ln)” value: 9.03 for the first, 8.95 for the second.

Compared with “CTTTTTAATAAATATACACACACAAAAAAAAAAAAA [CACACA_site9316]”, “AATTTAAAAGAAAAAGAAAAATAATAAACAGAAGCA [XGTACX_negctrl_site503]” is lower in “gcPBM binding intensity (ln)” value: 9.73 for the first, 9.68 for the second.

Compared with “TTTTTTTTTTTTGTCACACATATGGAATATATCTAT [CACACA_site5899]”, “AAAGAAATAAGGTGCACACATATACAGATATATATA [CACACA_site4399]” is higher in “gcPBM binding intensity (ln)” value: 9.26 for the first, 9.66 for the second.

Going from “CTATATGTATAAAGTTGTACAGTTTTTCAAAGTTAA [XGTACX_site6652]” to “TAAATTTATAAATCACGTACATATTTATTTATATTT [XGTACX_site4532]”, the “gcPBM binding intensity (ln)” value rises from 9.03 to 9.19.

Going from “TATTTTATTTCAAATCTTAATAATTGTAATTCTTCA [XGTACX_negctrl_site442]” to “ATATTTTATATGTTCACACATACATAAACATATTTT [CACACA_site4948]”, the “gcPBM binding intensity (ln)” value rises from 8.91 to 9.34.

Going from “CACGCATATATACATACATGCATATATACATCCATG [TGCATGCA_site667]” to “AAGCATACATCAAGCACACACACACCCACACCCACA [CACACA_site372]”, the “gcPBM binding intensity (ln)” value rises from 9.27 to 10.1.

“GCATACATCAAGCACACACACACACGCACACGCACA [CACACA_site6311]” and “AAAATACACGCATACACACACACACGCGCACATATA [CACACA_site6448]” are the same in “gcPBM binding intensity (ln)” value: 10.3 for the first, 10.3 for the second.

Compared with “AAAAAAAAAAAAAAAACACACATACACGCACGCACA [CACACA_site7569]”, “TACACAAATATATACATACACACATATATACGCATA [CACACA_site394]” is higher in “gcPBM binding intensity (ln)” value: 9.72 for the first, 9.79 for the second.

Compared with “CACAAATATATACATACACACATATATACGCATATA [CACACA_site395]”, “AAAAAAAAAAAACATACACACACATATATATATATA [CACACA_site8452]” is higher in “gcPBM binding intensity (ln)” value: 9.72 for the first, 9.9 for the second.

Going from “AAAAAAAAAAAAAACACACACACACGCACATATACA [CACACA_site7288]” to “AGAAGCATACATCAAGCACACACACCCACACCCACA [CACACA_site8014]”, the “gcPBM binding intensity (ln)” value falls from 10.2 to 9.99.

First: AAAAGATGCGCATACACACAGATGAATAACAAAAAA [CACACA_site6865]
Second: AAACAAATAGACACTTGTACGTAAGTAAATAATTAA [XGTACX_site6157]
The “gcPBM binding intensity (ln)” value of the first is higher: 9.74 for the first, 9.43 for the second.

Compared with “ATTTAATTTTTTTTTAAACACACATTTTTTTATTTA [CACACA_site8880]”, “ATTTTTTTATAAAATTTTTTATATATTAAATATTAT [CACACA_negctrl_site135]” is lower in “gcPBM binding intensity (ln)” value: 9.36 for the first, 9.04 for the second.

Compared with “GTAAAATTTACATAGAGTACTTATATTTTTTTCTGC [XGTACX_site3414]”, “AAAAATTTGGCATACACACACACACCGACACAGACA [CACACA_site4489]” is higher in “gcPBM binding intensity (ln)” value: 8.96 for the first, 10.1 for the second.

First: ATTTGGCATGGACACACACACACACCGACAGACATA [CACACA_site4491]
Second: ATAAAGCACACCGACACACACATATATATATATATA [CACACA_site1047]
The “gcPBM binding intensity (ln)” value of the first is higher: 10.2 for the first, 9.8 for the second.

Compared with “CATATTTGTGGACACACACACATATTTATATATATA [CACACA_site5887]”, “TATACTCATGGACACACACACATACACAGACATACA [CACACA_site5024]” is higher in “gcPBM binding intensity (ln)” value: 9.75 for the first, 9.92 for the second.

Going from “ATAATTTGTGGACACACACACACACCGACATATATA [CACACA_site8718]” to “TTATTAATTATATATAGTACACATTTCACAGATGGG [XGTACX_site2349]”, the “gcPBM binding intensity (ln)” value falls from 10.2 to 9.2.

Going from “TATTTATGTATATGCTGTACGCATTTGTGAAACATA [XGTACX_site4688]” to “GTACATATAAATATTACACACATTTTCATTTTTAAC [CACACA_site1986]”, the “gcPBM binding intensity (ln)” value rises from 9.06 to 9.56.

Compared with “ATAATTTATATTCAGAAACACACGAAAAAAAAAAAT [CACACA_site1296]”, “TAAATGTAAAACGAAATGCACACTATGGAAAATATA [CACACA_site724]” is higher in “gcPBM binding intensity (ln)” value: 9.64 for the first, 9.66 for the second.

First: AATTAATATTTAAATTGTACATGAACATTTTAATGT [XGTACX_site462]
Second: CAAATACATAGACACACACACATATACATATTTATA [CACACA_site7610]
The “gcPBM binding intensity (ln)” value of the first is lower: 8.97 for the first, 10 for the second.

Compared with “TCATTCATATGTTACACACACACACGCACATAAAAA [CACACA_site7514]”, “ATTCATTCATATGTTACACACACACCGACACATAAA [CACACA_site5749]” is lower in “gcPBM binding intensity (ln)” value: 10.3 for the first, 10 for the second.

Compared with “AAAATTCATAAATACACACACGCACATATATATATA [CACACA_site4227]”, “TCATTCATATGTTACACACACACACCCACATAAAAA [CACACA_site3245]” is higher in “gcPBM binding intensity (ln)” value: 9.88 for the first, 10.1 for the second.

Going from “ATTCATTCATATGTTACACACACACCCACCCATAAA [CACACA_site9066]” to “ATTCATTCATATGTTACACACACACGCCCACATAAA [CACACA_site7513]”, the “gcPBM binding intensity (ln)” value rises from 10.2 to 10.3.

Going from “AAAAAGGGTATTATTACACACACGTAAATATTAATA [CACACA_site101]” to “TTTCCTTTTTTAATATGTACACATATTATTATATCT [XGTACX_site3079]”, the “gcPBM binding intensity (ln)” value falls from 9.61 to 9.45.

Going from “ATAATTTAAAAACATTGTACATTAATATATATGTAT [XGTACX_site8970]” to “GTACACATATATATATATATATATATATATATATAT [CACACA_negctrl_site800]”, the “gcPBM binding intensity (ln)” value rises from 9.12 to 9.25.

Going from “ATATATATTTTTATTTGTACATAATTTTTTTTGTGA [XGTACX_site6378]” to “ACCAAAAAAAAAAAAAAAAAAATATACATATATATA [GTGCAC_negctrl_site582]”, the “gcPBM binding intensity (ln)” value falls from 9.21 to 9.05.

Compared with “TCATTTCACAGACACACACACACAAGATATTTCCTT [CACACA_site7774]”, “TTTCATTTCACAGACACACACACACCCTATATTTCC [CACACA_site3906]” is higher in “gcPBM binding intensity (ln)” value: 10 for the first, 10.2 for the second.

Compared with “ATTTCACAGAGACACACACACAATATATTTCCTTTT [CACACA_site7773]”, “AAAGAAAATTAAAAAGAACACACAAATATATATATA [CACACA_site9196]” is lower in “gcPBM binding intensity (ln)” value: 9.94 for the first, 9.67 for the second.

First: AAATAGAAAAAATATACACACACTTATTAAATAAAA [CACACA_site3313]
Second: TGAGTATATAAATACACACACATATATATATTTTAA [CACACA_site5130]
The “gcPBM binding intensity (ln)” value of the first is higher: 9.86 for the first, 9.61 for the second.

First: TATATATATATATATGCATGTACATATATTTGTTAT [TGCATGCA_site379]
Second: ATATATATTTATATATGTACATATTTTTGTGTATTT [XGTACX_site1183]
The “gcPBM binding intensity (ln)” value of the first is higher: 9.57 for the first, 9.55 for the second.

Going from “TTTGTCATTTTATTATGTACTCAGCATATAGGGGGG [XGTACX_site505]” to “ATATATATATATATATGTACTCATATTTTATTATTT [XGTACX_site898]”, the “gcPBM binding intensity (ln)” value falls from 10.5 to 9.

Going from “TATATATATATATTATGTACTCATTTATTATCTTTT [XGTACX_site8051]” to “ATGCATATATTTATGTGTACATATATTTGTAGGGGG [XGTACX_site6063]”, the “gcPBM binding intensity (ln)” value rises from 9.36 to 10.7.

In the case of “TATATACACATATATACACACACATATATATATATA [CACACA_site9127]”, the “gcPBM binding intensity (ln)” value is reported as 9.79.
